Pf Dd2 inh: inhibitors of Plasmodium falciparum Dd2 growth; P. falciparum Dd2 growth, SYBR Green, 72 h; Potency, µM (highest dose often 28.9 µM), most hits filed as inhibitors; 4.3% of 120,000 active; active = well fitted inhibition curve with a large enough effect; note: nearly all actives have a fitted effect of over 65% in size
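Readout: SYBR Green fluorescence, 485 nm excitation, 535 nm emission, after ~16 h lysis at 37C. Before that, Dd2-infected red cells (2.5% hematocrit) grew 72 h with compound, 29 uM top final concentration.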
A number is an active result; i = inactive; ! = a repeat was not active; [ ] = another dose, or the depositor's remark. This is one part of a sample in which hits are shown more often than they occur.

SMILES	Pf Dd2 inh
CCN(CC)CCNC(=O)c1ccc(-n2c(-c3ccccc3)cc3c2CCCC3)cc1	7.94µM
Cc1ccccc1Nc1c(-c2ccc(N3CCOCC3)cc2)nc2ccc(Br)cn12	8.9µM
CCCC(=O)N1C[C@@H]2CCCN3CCC[C@@H]([C@H]23)[C@H]1CCCC(=O)N1CCOCC1	i
O=C(NCC1CC1)c1cnc2n1CCN(CCc1ccccc1)CC2	i
CS(=O)(=O)N1CCC(C2CCN(C(=O)c3ccc(F)c(Cl)c3)C2)CC1 (configuration not stated)	i
CN1CC2(CCN(C(=O)Cc3c[nH]c4ccccc34)CC2)CC1C(=O)N1CCOCC1 (configuration not stated)	i
O=C(c1ccc2c(c1)N(Cc1ccccc1F)C(=O)c1ccccc1S2(=O)=O)N1CCCCC1	i
C[S+](=O)([O-])N1CCC2(CC1)C(=NC1CCCC1)NC(=O)N2c1cc(F)cc(F)c1	i
CCc1ccc(CNC(=O)c2cc3c(N4CCSCC4)nc(C)cn3n2)cc1	i
Cc1nc2c(c(-c3ccc(O)cc3)n1)CN(Cc1ccc(F)cc1)CCC2	i
COc1ccc(C(=O)NC[C@H]2O[C@H](Cc3cc(COc4ccccc4)on3)CC[C@@H]2O)cc1	i
O=C(NC1CC1)c1cc(Br)cn2ccnc12	i
CCN1CCN(CCNC(=O)c2ccc(N3CC4CC(C3)[C@H]3CCCC(=O)N3C4)nc2)CC1 (some centres not stated)	i
CCc1ccccc1NC(=O)NCC1CCOCC1	i
CN1CCN(c2ncc(C(=O)O)c(-c3ccccc3)n2)CC1	i
O=C1OCC2(CCN(Cc3ccn[nH]3)C2)N1Cc1ccccc1 (configuration not stated)	i
Cc1cccc(C(=O)N2CCc3cc(CNS(=O)(=O)c4cccs4)ccc32)c1	i
Cc1nc2c(c(-c3ccc(O)cc3)n1)CN(Cc1ccsc1)CC2	i
CN(Cc1ccccc1)Cc1nc2c(n1Cc1ccccc1)C(=O)N(Cc1ccccc1C#N)CCN2	10µM
O=C(NCc1cccs1)C1CCc2nc(N3CCN(C(=O)C4CCC4)CC3)sc2C1 (configuration not stated)	5µM
CCC(CC)NC(=O)C1(CCO)CC12CCOCC2 (configuration not stated)	i
CCN1CCN(c2cc(C)c3cc(NC(=O)/C=C/c4ccc(OCCC(C)C)cc4)ccc3n2)CC1	1.1µM
CCN(CC)CCNC(=O)c1ccc2c(c1)N(Cc1ccccc1)C(=O)c1ccccc1S2=O (configuration not stated)	i
CN1C(=O)Cc2cc(S(=O)(=O)Nc3cccn4nc(C5CC5)nc34)ccc21	i
CNC(=O)[C@@H]1CN(C(=O)C2CC=CC2)C[C@H]1CO	i
SMILES	Pf Dd2 inh
COc1cccc(CCC(=O)N2CCC3(CC2)NC(=O)N(c2ccccc2)N3)c1	i
Cc1noc([C@@H]2CC(F)(F)CN2C(=O)c2coc(C)n2)n1	i
COc1ccc(-c2noc(-c3cccn3CC(=O)NCc3ccc(F)cc3Cl)n2)cc1F	i
O[C@@H]1C[C@@H](c2nc(Cc3ccccc3)no2)N(Cc2ccc(F)cc2)C1	i
Cc1ccc([S+](=O)([O-])N2CCC(N3CCCNC3=O)CC2)cc1	i
O=C(NCC1CC1)c1noc(-c2ccccc2F)n1	i
C1=C(c2cc(-c3cccc4[nH]ccc34)cn3cncc23)CCOC1	i
O=[N+]([O-])c1cc(-c2nc(-c3ccco3)no2)ccc1NCc1ccccc1	i
Cn1cc(C(=O)N2CCC3(CC2)CN(Cc2ccccc2)CC3CO)cn1 (configuration not stated)	i
COc1ccc(Cn2c(C3CCN(C(=O)C(C)c4ccccc4)CC3)n[nH]c2=O)cc1 (configuration not stated)	i
O=C(Nc1ccccc1)N1CCC2(CC1)C(=O)NCN2Cc1ccc(Cl)cc1	3.2µM
COCC(=O)NC1CCC12CCN(C(=O)c1ccc3ccccc3n1)CC2 (configuration not stated)	i
COCCCNc1nc(NCc2cccc(Cl)c2)c2cnn(C)c2n1	i
CC1(c2noc(C3CC3)n2)CCN(C(=O)CCc2cc(Cl)no2)CC1	i
OCc1ccc(CN2Cc3[nH]cnc3C[C@H]2c2nc(-c3ccncc3)no2)o1	14µM
Cc1ncc(CO)c(CN2CCCC23Cc2ccccc2CNC3=O)c1O (configuration not stated)	i
COc1ccc(CNC(=O)C2Cn3cccc3C(=O)N2C)cc1OC (configuration not stated)	i
O[C@H]1[C@H](NCC2CCCCC2)[C@H]2CO[C@H](O2)[C@@H]1N1CCC(Cc2ccccc2)CC1	1.41µM
CC(C)C(=O)Nc1ccc2c(c1)CN(CCc1ccc(F)cc1)C(=O)C(C)O2 (configuration not stated)	i
CC(C)c1noc(CC2CCN(C(=O)c3cccc(N(C)C)c3)CC2)n1	i
CCn1ccnc1CN1CCCC(C(=O)Nc2ccccc2-c2ccc(OC)cc2)C1 (configuration not stated)	i
CN(C)C(=O)c1cccnc1OC1CCN(C(=O)c2cccc(Br)c2)C1 (configuration not stated)	i
COc1ccccc1C(=O)N1CCC2(CC1)NC(=O)N(c1ccc(F)cc1)N2	i
O=C(NCc1ccccc1)c1ccc2nccn2c1	i
Clc1ccc(Nc2c(-c3ccccc3Cl)nc3ccc(Cl)cn23)cc1	i
SMILES	Pf Dd2 inh
COc1ccccc1CCNC(=O)C1CCN(c2nnc(-n3cccc3CNc3ccc(C)cc3)s2)CC1	i
Cc1ccc(C(=O)N2CC[C@@](C)(O)[C@@H](Cc3ccccc3)C2)cc1C	8.91µM
CCCNC(=O)N[C@@H]1CCC[C@@H](C(=O)NCc2cc(F)cc(F)c2)CC(=O)N(C)C1	i
COc1cc(NC(=O)Cn2c(=O)n(CC3CCC(C(=O)NCCc4ccccc4)CC3)c(=O)c3ccccc32)cc(OC)c1 (configuration not stated)	0.89µM
CCn1cc(C(=O)N2CCN(c3cc(C)ccc3C)CC2)c(=O)c2cc(S(=O)(=O)N3CCOCC3)ccc21	i
CC(C)c1nc2c(c(-c3ccc(O)cc3)n1)CN(Cc1cccn1C)CC2	i
COCCN1C(=O)c2ccccc2C(C(=O)Nc2nc3c(s2)CCC3)C12CCCC2 (configuration not stated)	13µM
COc1ccccc1-c1cnc(Nc2ccc(CN3CCN(C)CC3)cc2)c2c1CCO2	7.1µM
CN(Cc1cccnc1)c1nc2c(c(=O)[nH]1)CCN(Cc1ccc3cc[nH]c3c1)CC2	i[5.79 µM]
O=C(Nc1ccccc1)N[C@H]1C[C@H]2C(=O)NC[C@@H](CCC(=O)N3CCCCC3)N2C1	i
COc1ccc(CCC(=O)Nc2ccc(-c3nnc4n3CCCC4)cc2)cc1	i
CCCCCOC(=O)c1ccc(Nc2nc(C(=O)OCC)nc3ccccc23)cc1	i
O=C(CSc1nc2ccccc2n1Cc1ccccc1F)NCc1ccccc1	i
COc1ccc(-c2cc(C(F)(F)F)nc(SCCC(=O)Nc3c(C)cccc3C)n2)cc1	i
O=C(CCC1CCCN(Cc2cccnc2)C1)Nc1ccccc1F (configuration not stated)	i
Cc1nc2cccnc2n1CC1CCCN(S(=O)(=O)c2ccc(CC(C)C)cc2)C1 (configuration not stated)	6.3µM

Screening data from PubChem.
